Shown are actives, neighbours in structure and some others; about 0.69% of the full set was active somewhere.
A-T KAP1 phos: potential ataxia-telangiectasia treatment. Potency, µM (doses to about 57.5 µM), inactives show at the top dose activation, hits mostly activators. F2112 A-T fibroblasts, KAP-1 phosphorylation AlphaLISA; neocarzinostatin DNA damage 30 min before lysis. actives 0.19% (n = 320,000). AID 485349; further: potency means the concentration at half of the fitted maximal effect; % of control where 0% means no effect; nearly all actives have a fitted effect of over 45% in size
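ATM-like activity read as KAP-1 phosphorylation via AlphaLISA donor/acceptor antibody pairs after lysis and 6 hr at 25C. Cells were ATM-null patient fibroblasts (F2112, hTERT), dosed 60 min, then exposed to the DSB inducer NCS for 30 min.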
IL2 activator: IL-2 activation | actives 0.065% (n = 360,000) | IL-2 activation reporter assay, cell-based qHTS; stimulated with anti-CD3/CD4/CD28 beads; in transgenic mouse T cells | activation, % (series mostly up to about 46 µM) | AID 652025; in the data active means activation above about 50%; inconclusive means mostly about 30% to 49%; further: 0% is about no effect
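Unstimulated transgenic mouse T cells, 750 per well, received compound and, after 60 minutes, anti-CD3/anti-CD4 bead plus anti-CD28 stimulation. EGFP and DsRed were quantified after 18 hours.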
PKM2 activator: PKM2 (human) enzyme activation; Potency, µM (titrated, usually from 57.5 µM), without a hit: at the highest dose activation, most hits filed as activators; actives 0.34% (n = 260,000); purified PKM2, Kinase-Glo ATP luminescence, activation; response scale: 0% is enzyme alone, no compound; further: potency means the concentration at half of the fitted maximal effect; on the % scale 0 is the no-effect control and ±100 the full control effect; nearly all actives have a fitted effect of over 55% in size
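ATP formation by purified human PK-M2, quantified via coupled luciferase luminescence after 1 h at room temperature with 0.1 mM ADP and 0.5 mM PEP final.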
a7 integrin act: activators of alpha7 integrin expression for muscular dystrophy. alpha7betagal myoblasts, beta-gal FDG fluorescence, 48 h. Potency, µM (titrated, usually from 38.3 µM), without a hit: at the top dose activation, usual class: activators. actives 0.064% (n = 350,000);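 further: potency means the concentration at half of the fitted maximal effect; 100% = response of the positive control SU9516; nearly all actives have a fitted effect of over 60% in size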
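alpha7betagal+/- myoblasts (passage 13, 250/well) treated 48 h at 37C with compounds at 1:260 dilution of DMSO stock. Lysed, then beta-galactosidase activity read as FDG fluorescence (ex 480/em 540) after 30 min, with pre-read for autofluorescence.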
Tb PFK inh: blocks T. brucei phosphofructokinase. O15648. actives 0.17% (n = 330,000). T. brucei PFK, ADP-Glo luminescence. Potency, µM (titrated, usually from 57.5 µM), without a hit: top-dose activity, negative = inhibition, hits mostly inhibitors;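 further: potency means the concentration at half of the fitted maximal effect; 0% = uninhibited 1x PFK enzyme wells and -100% = no-enzyme wells; nearly all actives have a fitted effect of over 60% in size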
Target sequence (O15648 whole entry, looked up): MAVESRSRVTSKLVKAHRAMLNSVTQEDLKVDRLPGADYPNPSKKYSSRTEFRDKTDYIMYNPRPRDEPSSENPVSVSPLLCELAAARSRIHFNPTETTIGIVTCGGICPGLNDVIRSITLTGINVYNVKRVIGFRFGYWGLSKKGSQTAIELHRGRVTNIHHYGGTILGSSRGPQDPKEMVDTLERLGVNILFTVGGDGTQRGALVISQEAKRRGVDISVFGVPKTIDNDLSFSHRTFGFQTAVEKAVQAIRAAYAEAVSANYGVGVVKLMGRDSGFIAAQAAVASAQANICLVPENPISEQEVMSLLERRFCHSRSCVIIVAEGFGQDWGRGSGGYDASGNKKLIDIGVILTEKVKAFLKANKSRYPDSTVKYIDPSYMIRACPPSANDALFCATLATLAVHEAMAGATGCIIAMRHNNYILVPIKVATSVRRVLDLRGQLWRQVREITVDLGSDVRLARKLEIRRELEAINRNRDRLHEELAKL
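ADP-Glo luminescence quantified ADP after 45 min at room temperature, with 1.25 nM T. brucei PFK, 0.1 mM ATP and 0.5 mM fructose-6-phosphate in pH 8.0 TEA buffer. qHTS titrations up to 57 µM; curves classified by quality.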
TCR act: activators of T cell receptors | AID 504894 | primary human leukocytes, anti-CD3, IL-2 HTRF, 48 h | 330,000 tested, under 10 active | Potency, µM (highest dose often 9.22 µM), for inactives: top-dose activation of IL-2 secretion, usual class: activators; further: % of control where 0% means no effect
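Compounds are tested in HTS on primary human leukocytes co-incubated with a-CD3 beads for 48 hr. IL-2 output is measured by time-resolved FRET.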
Starred values were filed as active, the others as inactive; u = inconclusive; x = no result shown; [ ] = remark or other dose. Unless noted, the call rests on the fitted dose curve; in most records, active means well fitted curve in the direction sought with a large enough effect; inconclusive means small, poorly fitted or top-dose-only effect, or another doubt; inactive means no such curve, though single readings can be large; an effect the other way counts as inactive or inconclusive.

SMILES	A-T KAP1 phos	IL2 activator	PKM2 activator	a7 integrin act	Tb PFK inh	TCR act
COC(=O)CNC(=O)C1(CC(C)C)C=CCN1C(C)=O (configuration not stated)	x	x	0%	x	x	x
COc1cccc(Cn2ncc3c4sc(B(O)O)cc4n(C)c3c2=O)c1	-11%	x	x	x	-19%	x
OB(O)c1csc2ccccc12	x	x	-1%	x	x	x
CCc1cccc(CC)c1NC(=S)NCCc1ccc(O)c(O)c1	-15%	0	22µM*	5%	-6%	0%
COc1ccc(NC(=O)c2ccc(Br)c(S(=O)(=O)N3CCOCC3)c2)cc1	8%	-5	0%	11%	-2%	3%
Cc1cccc2cc(C(c3nnnn3C(C)(C)C)N3CCN(C(=O)c4ccco4)CC3)c(=O)[nH]c12 (configuration not stated)	3%	-3	30%	2%	-28%	-4%
CCOC(=O)C1CCN(C(=O)c2cc3cc(Cl)ccc3[nH]2)CC1	7.9µM*	-1	x	u	5%	-1%
CCOc1ccc(NC(=O)C(Cc2ccccc2)N2C(=O)c3cccc4cccc(c34)C2=O)cc1 (configuration not stated)	6%	97*	-4%	-26%	-4%	3%
COc1cc(S(=O)(=O)Nc2ccc(C)cc2)ccc1N=Cc1c(C)c(C#N)c(=O)n(C)c1O	0%	448*	-7%	-6%	-2%	7%
O=C(c1ccc(CN2CCOCC2)cc1)N1CCN(c2cccc(Cl)c2)CC1	3%	-1	-2%	-3%	-9%	2%
NC(=O)COc1ccccc1/C=C1/SC(=O)N(CC(=O)N2CCc3ccccc3C2)C1=O	5%	0	20µM*	-17%	-1%	-2%
Cn1c(=O)c(=O)n(C)c2cc(S(=O)(=O)N3CCc4ccccc43)ccc21	3%	-2	2µM*	-3%	-1%	-4%
CCCC(=O)NC(=S)Nc1cccc(Cl)c1N1CCCCC1	28µM*	-2	0%	15%[7.66 µM]	-1%	6%
CCOc1ccc2c(c1)S/C(=C\c1cccs1)C(=O)N2	39%	60*	0%	-10%	3%	6%
C=CCN1C(=O)/C(=C2/Sc3ccc(OC)cc3N2CC)SC1=S	-8%	189*	3%	-41%	1%	x
O=C(CSc1ncn[nH]1)Nc1ccc([N+](=O)[O-])cc1Br	x	0	7.1µM*	8%	1%	-2%[46.1 µM]
O=C(O)c1ccc2c(c1)C(=O)N([C@H](Cc1ccc(Cl)cc1)C(=O)O)C2=O	8%	x	x	x	7%	x
Cc1occc1-c1nnc(SCC(=O)N2CCOCC2)n1Cc1ccco1	-5%	-2	25µM*	-2%	5%	4%
O=C(NC1CC1)C1=C[C@@H](c2csc3ccccc23)C[C@@H](OCCCCO)O1	13%	0	14µM*	-14%	-3%	3%
CSc1ccc(S(=O)(=O)N2CCN(Cc3ccc4c(c3)OCO4)CC2)cc1	10%	1	7.9µM*	3%	-4%	1%[46.1 µM]
Cc1nc2sc(C#N)c(N)c2c2c1CCCC2	21%	1	-17%	u	-5%	-1%
CCOC(=O)c1cnc2ccccc2c1Nc1cccc(C(=O)O)c1	-3%	80*	3%	-26%	-4%	3%
COC(=O)c1ccc(C(NC(=O)OCc2ccccc2)/C(F)=C/[C@@H](C)C(=O)NC2CCCCC2)cc1 (some centres not stated)	x	x	-1%	x	x	x
CCN1C(=O)c2cccc3c(S(=O)(=O)Nc4ccccn4)ccc1c23	3%	2	u	22%	9%	x
Cc1ccc(C(C)C)c(OCCN2CCc3ccccc3C2)c1	35µM*	-1	-2%	-35%	-3%	-3%
SMILES	A-T KAP1 phos	IL2 activator	PKM2 activator	a7 integrin act	Tb PFK inh	TCR act
CCN1CCCC1Cn1c(-c2ccccc2)nc2c(NCCOC)nc(C)nc21 (configuration not stated)	x	x	-7%	x	x	x
COc1ccc(C(=O)/C=C/C(=O)N(CC(=O)NC2CCCCC2)Cc2ccc(F)cc2)c(O)c1	-5%	-1	7.9µM*	4%	2%	x
Cc1cc([N+](=O)[O-])ccc1-c1ccc(C2Nc3ccccc3C(=O)N2O)o1 (configuration not stated)	-11%	7	14µM*	-21%	-2%	8%
Nc1nc(-c2ccccc2)cn1N	0%	0	28µM*	13%	0%	-1%
COC(=O)c1ccc2c(=O)n(CCN3CCOCC3)c(SCC(=O)c3ccccc3)nc2c1	18µM*	-1	2%	35%	1%	-3%
N#Cc1ccc2c(c1)C[C@]1(CCCCN3C(=O)c4ccccc4C3=O)OC3=C(C(=O)OC4(CCCCC4)C3)C2O1	6%[11.5 µM]	x	12%[11.5 µM]	x	0%[11.5 µM]	x
COc1ccc(-c2c3c(=O)n(C)c(=O)n(C)c3cn2-c2ccccc2)cc1	-2%	0	1%	-9%	-5%	5%
N#Cc1ccc(Sc2nc3ccccc3[nH]2)cc1C#N	9%	1	26%	10µM*	-6%	5%
O=C(CCc1ccccc1)Nc1nc2n(n1)C(c1ccc(Cl)cc1)CC(=O)N2 (configuration not stated)	-1%	1	-2%	u	-1%	0%
COc1ccc(-c2ccc(SCC(=O)N3CC(=O)Nc4ccccc43)nn2)cc1	-2%	0	-13%	4%	0%	-7%
CC(=O)CCc1oc2ccc([N+](=O)[O-])cc2c1-c1ccc(C)o1	-4%[11.5 µM]	-4	2%	14%	-13%	1%
CCC(=O)Nc1ccc(S(=O)(=O)Nc2nccs2)cc1	5%	3	-1%[11.5 µM]	20%	-1%	-3%
COC(=O)c1ccc(S(=O)(=O)N2CCCN(Cc3ccccc3)CC2)n1C	-2%	0	0%	-3%	1%	0%
CN1C(=O)c2cccc3c(S(=O)(=O)Nc4ccccc4F)ccc1c23	6%	2	11µM*	-23%	2%	-3%
CCCCC[C@]12Cc3ccccc3C(O1)c1c(cc(C)oc1=O)O2	6%[11.5 µM]	x	-5%[11.5 µM]	x	0%[11.5 µM]	x
O=S(=O)(Nc1ccc(Cc2ccncc2)cc1)c1cccs1	3%	-1	26%	13%	4%	x
CC(C)CCNC(=O)c1cn(C)c2ccc(S(=O)(=O)N3CCCC3)cc2c1=O	12%	4	x	8%	-3%	1%
CC(C)(C)NS(=O)(=O)c1ccc(NC(=S)NC(=O)C2CC2)cc1	5%	1	-1%	15%	0%	3%
COc1ccccc1C1CCN(Cc2ccc(Cl)c(Cl)c2)CC1	25µM*	-3	x	0%	-8%	6%
